The list is not random: actives were taken first. Their share in the collection is about 1%.
ugtP null kill: growth inhibition of S. aureus ugtP deletion strain; S. aureus RN4220 ugtP deletion, OD600 growth, 16 h; growth inhibition, % (test concentration not listed); actives 0.54% (n = 330,000); AID 1259309; in the data active means growth inhibition above about 68%;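 further: plate controls were untreated wells for no effect and antibiotic for full effect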
SSB-PriA inh: K. pneumoniae PriA-SSBct interaction inhibition | AlphaScreen SSBct-PriA binding, biotinylated peptide | actives 0.6% (n = 430,000) | inhibition, % at 33 µM; in the data active means inhibition mostly above about 37%, no sharp cut-off; inactive means mostly below about 20%;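 further: plate controls were negative control peptide for no effect and reference peptide for full effect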
RN4220 kill: kills Staphylococcus aureus RN4220. S. aureus RN4220 growth, OD600, 16 h. inhibition, % (no concentration beside the values). actives 0.33% (n = 330,000); in the data active means inhibition above about 85%;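 further: plate controls were untreated cells for no effect and reference antibiotic for full effect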
An asterisk follows results filed as active; · = not tested or not shown.

SMILES | ugtP null kill | SSB-PriA inh | RN4220 kill
Cn1cccc1C=NNC(=O)c1cc2ccccc2cc1O | 8 | 43* | 3
O=C(c1ccc(N2CCOCC2)cc1)N1CCSC(c2ccccc2)CC1 (stereo not drawn) | · | -9 | ·
O=C1C(=C(I)I)c2ccccc2-c2ccccc21 | · | 81* | ·
CSc1ccc(CN(C)CC(=O)N(C)CC(=O)Nc2ccccc2Br)cc1 | 3 | -2 | 0
O=C1OC(Nc2cc(Br)cc3cccnc23)c2ccccc21 (stereo not drawn) | -9 | 74* | 34
COc1ccc(CCNc2nc3ccccc3s2)cc1OC | · | 8 | ·
Cc1n[nH]c(C)c1C(=O)NC1CCC(Oc2ccccn2)CC1 (stereo not drawn) | · | -20 | ·
O=C(Nc1ccc2c(c1)CCN2C(=O)C1CCCC1)C1CC1 | · | -3 | ·
CC(C)c1ccc(OCC(=O)NCc2cc(-c3ccc(F)cc3)on2)cc1 | · | -12 | ·
O=C(NCCn1ccnc1-c1ncccn1)NCc1ccc(Cl)cc1 | · | 32 | ·
CC(Cc1ccccc1)=NNc1ccc([N+](=O)[O-])cc1[N+](=O)[O-] | 4 | 2 | 10
O=C(O)C1CCCN(S(=O)(=O)C2CC2)C1 (stereo not drawn) | · | -2 | ·
COc1ccc(C(=O)NNC(=S)NC(=O)c2cc(-c3ccccc3)nc3ccccc23)cc1 | 22 | -3 | 84
CCCn1cc(C(=O)Nc2ccc(Br)cc2C)c2nn(-c3ccccc3)c(=O)c-2c1 | · | 14 | ·
O=C(NCC1CCN(C(=O)Oc2ccccc2)CC1)c1cc(Br)cs1 | · | -13 | ·
CCc1c(C#N)c(SCC(=O)Nc2nsc(-c3ccccc3)n2)nc2c1C(=O)CC(C)(C)C2 | · | -15 | ·
CCCCOC(=O)Nc1sc2c(c1C(=O)OC)CCC2 | 92* | -9 | 7
Cc1nc2ccccc2[nH]c1=O | 2 | -12 | 4
O=[N+]([O-])c1ccc(C(=Nc2cccc3ccccc23)N2CCOCC2)cc1 | 18 | 48* | -2
Cc1ccc(-n2c(C)cc(C=NNC(N)=S)c2C)cc1 | -7 | 23 | -1
Cc1cc(C=NNC(N)=S)c(O)c(C=NNC(N)=S)c1 | 15 | 59* | 5
Cc1cccc(CCN=c2c([N+](=O)[O-])nn(-c3ccccc3)n2O)c1 | 22 | 40* | 9
O=C(CCCSc1ccc(F)cc1)Nc1nc2c(s1)Cc1ccccc1-2 | · | 6 | ·
Cc1onc(-c2ccccc2)c1C(=O)Nc1ncc([N+](=O)[O-])s1 | 82* | -9 | 80
CCOc1ccc(NC=CC(=O)c2ccccc2)c([N+](=O)[O-])c1 | · | 43* | ·
SMILES | ugtP null kill | SSB-PriA inh | RN4220 kill
COc1ccc(-c2cc3c(=O)n(CC(=O)N4CCCCC4)ncn3n2)cc1 | 9 | 6 | 5
Cc1ccccc1OCC(=O)N(Cc1cccs1)C1CCOCC1 | · | -28 | ·
O=C(CSc1ccccn1)Nc1nonc1[N+](=O)[O-] | 86* | -9 | 40
COc1cccc(-c2noc(CN3C(=O)COc4ccc(C)cc43)n2)c1OC | · | -16 | ·
COc1ccc(CCNc2nc(-c3ccccn3)cs2)cc1OC | · | 39* | ·
O=S(=O)(Nc1cccc2cccnc12)c1ccccc1 | · | -4 | ·
O=C(CSc1ccccn1)Nc1ccc(NC(=O)CSc2ccccn2)cc1 | 2 | -6 | 2
Cn1nc(CNC(=O)C2c3ccccc3Oc3ccccc32)cc1-c1ccco1 | · | -4 | ·
O=C(c1cc(=O)c2ccccc2o1)N1Cc2cncnc2C1 | · | -12 | ·
CC(C)OC(=O)c1cc(NC(=S)Nc2ccc([N+](=O)[O-])cc2)cc(C(=O)OC(C)C)c1 | 100* | -5 | 100*
CCCc1nnsc1C(=O)NCc1cc(-c2ccco2)n(C)n1 | · | -7 | ·
Cc1ccc(NC(=O)N(CCCN2CCOCC2)Cc2cccs2)cc1C | 7 | 92* | -1
Cc1n[nH]c(C)c1NC(=O)CCC(=O)O | · | -5 | ·
Cc1ccc(CC2SC(=NN=Cc3ccco3)NC2=O)cc1 (stereo not drawn) | · | -2 | ·
Cc1ccc(OCc2nc(-c3ccccn3)n[nH]2)cc1 | -13 | 109* | -1
Cc1[nH]c2ccccc2c1C=NNC(=S)NCc1ccccc1 | -29 | 7 | -4
COc1cccc(CNC(=O)CSc2n[nH]c(=O)c3cc(-c4ccco4)nn23)c1 | · | -11 | ·
CCC(=O)N1CCCc2cc(NC(C)=O)ccc21 | · | -10 | ·
O=C(Nc1nc(-c2cccs2)c(C(=O)C(F)(F)F)s1)c1ccccc1 | 89 | -6 | 88*
Cc1cccc(C)c1OC(=O)C(c1ccccc1)c1ccccc1 | 96* | -51 | 0
Cc1ccc(N2CCCC(C(=O)Nc3ccccc3Cl)C2)nn1 (stereo not drawn) | · | 3 | ·
COc1ccc2c(c1)CCCC2NS(=O)(=O)OCC(Cl)(Cl)Cl (stereo not drawn) | -31 | -13 | 14
O=Cc1cnc(-c2ccccn2)nc1 | · | 106* | ·
O=C(NCCCn1ccnc1)Nc1cccc(Cl)c1 | -9 | 74* | 2
O=C(c1ccc2nsnc2c1)N1CCc2ncncc2C1 | · | -9 | ·
SMILES | ugtP null kill | SSB-PriA inh | RN4220 kill
O=C(Oc1c(Cl)cc(Cl)c2cccnc12)c1cccs1 | 66 | -39 | 72
CC(=CC(=O)c1ccccc1)Nc1ccc2c(c1)OCO2 | -6 | 41* | 10
O=C(NC(=S)Nc1ccccc1N1CCCCC1)c1ccc(F)cc1Cl | 91* | 4 | -13
O=c1c2ccccc2nc(/C=C/c2ccccc2F)n1-c1ccccc1O | 99* | 1 | 98*
CN(C)c1ccc(/C=C/c2ccc3ccccc3[n+]2C)cc1 | 95* | 14 | 97*
CCOC(=O)/C=C(\C)Sc1cc(=O)oc2ccccc12 | 6 | -5 | 9
CCC(=O)Nc1nnc(Cc2ccc(SC)cc2)o1 | · | -1 | ·
O=[N+]([O-])c1nn(-c2ccccc2)n(O)c1=NC1CCCCC1 | · | 52 | ·
Cc1nc(-c2cccc(NC(=O)C(C)Oc3ccccc3)c2)cs1 (stereo not drawn) | 100* | -2 | 99*
Cc1cc2c(cc1C)C(=O)C(Br)=C(N)C2=O | 13 | -12 | 38
CCc1ccc(-n2ncc(C(=O)N3CCC(C(N)=O)CC3)c2-n2cccc2)cc1 | · | -12 | ·
CC(C)(C)NC(=O)N1CCC(S(=O)(=O)c2ccc(F)cc2)CC1 | · | 10 | ·
COc1cccc(S(=O)(=O)NCc2ccc(C(=O)Nc3ccc(Cl)c(Cl)c3)cc2)c1 | -15 | -8 | -5
O=C(c1ccco1)N1CCN(C(=O)c2cc3cc(Cl)cc(Cl)c3oc2=O)CC1 | · | -10 | ·
O=C(CN1C(=O)COc2ccccc21)Nc1ccccc1 | · | 37 | ·
O=C(Nc1nnc(C2CCCO2)o1)c1cccc(Oc2ccccc2)c1 (stereo not drawn) | · | 74* | ·
CCCOC(=O)C[N+](C)(C)CCOC1CC2CCC1(C)C2(C)C (stereo not drawn) | 10 | -3 | -4
CCOc1ccc(C2=NNC(c3cccs3)=Nc3ccc(OC)cc32)cc1 | 1 | 27 | -2
CCc1cccc2sc(N(CCCn3ccnc3)C(=O)c3ccco3)nc12 | · | 110* | ·
C=c1ccccc1=C1NN=C(NC(=O)C(CC)SCC(=O)OC)S1 (stereo not drawn) | · | 0 | ·
COc1ccc(C=NNc2ncc(C(F)(F)F)cc2Cl)cc1OC | 5 | 9 | 7
O=C(c1ccccc1Cl)N1CCN(c2ccc(-n3cccn3)nn2)CC1 | · | -30 | ·
